Pf apPOL inh – Pf-apPOL DNA polymerase inhibition; Recombinant Pf-apPOL, molecular beacon fluorescence, 1.5 h; inhibition, % at 10 µM; hit rate 0.25% among 210,000; AID 1794808
mHTT-CaM PPI inh – disrupts binding of mutant huntingtin to calmodulin; P42858; AlphaScreen His-mHTT/GST-CaM binding, luminescence; inhibition, % at 15 µM; hit rate 3.6% among 190,000;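 note: 0% = both proteins with DMSO and 100% = one protein alone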
An asterisk follows results filed as active; i = inactive; . = not tested or not shown. Many of the other results were omitted from the sample, so hits are more common in it than they were. Cut-off read from the data, not from the text of the source: active = inhibition above about 50%; inactive = the rest.

SMILES	Pf apPOL inh	mHTT-CaM PPI inh
Cc1ccc(C2C3CCCC=C3C(C#N)=C(N)C2(C#N)C#N)cc1 (stereo unspecified)	0.1	20.0
CCOc1ccccc1C(=O)N1CCC(COc2ccccc2C(=O)N2CCCC2)CC1	-1.0	-2.2
O=C(NC(Nc1ccc(Br)cc1)C(Cl)(Cl)Cl)c1cccc([N+](=O)[O-])c1 (stereo unspecified)	-5.6	96.0*
CCC(=O)NC(c1ccccc1)c1cc([N+](=O)[O-])c2cccnc2c1O (stereo unspecified)	0.7	100.0*
CN(CCc1ccccc1)C(=O)c1ccc(-c2ccc(F)cc2)s1	-2.6	-9.4
N#CCc1nc(-c2ccc(Cl)c(Cl)c2)cs1	-16.8	.
Fc1ccccc1C1C=C(c2cccnc2)Nc2nc3ccccc3n21 (stereo unspecified)	-3.4	3.0
Cn1c(=O)c(N2CCN(C(=O)c3ccc(F)cc3F)CC2)nc2ccncc21	3.3	3.4
Cc1cc(C(=O)Nc2cccc(OC(C)C)c2)c(C)o1	-5.4	51.1*
COc1cccc(OCc2noc(-c3cccc(Cl)c3)n2)c1	-0.7	-43.4
Cn1cc(C(=O)NCc2ccc(F)cc2Cl)c2c3ccccc3n(C)c2c1=O	-1.0	0.0
COc1ccc(-c2ccc(=O)n(C(C)C(=O)NCC(F)(F)F)n2)cc1 (stereo unspecified)	-9.4	-7.8
C=CCNC(=O)c1nn(C)c2c1COc1ccccc1-2	-2.5	-3.0
CCc1ccc(S(=O)(=O)Nc2ccc3c(c2)N(C(=O)c2cccs2)CC3)s1	-9.4	-0.3
O=C(Nc1ccc(F)cc1)c1cccc(I)c1	-3.3	-5.8
Cc1noc(C)c1S(=O)(=O)N1CC2CC(NC(=O)c3ccccc3)C1C2 (stereo unspecified)	-4.3	-0.4
COc1ccc(NS(=O)(=O)c2ccc(NS(=O)(=O)c3ccc(NC(C)=O)cc3)cc2)cc1	-1.3	-0.3
CC(=O)C1=C(C)NC(SCC(=O)c2ccc([N+](=O)[O-])cc2)=C(C#N)C1c1cccc(C)c1 (stereo unspecified)	0.7	63.5*
CCOc1ccc(C2=CC(c3ccccc3OC(F)F)n3nnnc3N2)cc1Cl (stereo unspecified)	3.5	5.0
O=C(NCc1cccs1)C(=O)Nc1c2c(nn1-c1cccc(Cl)c1)CSC2	-4.9	69.3*
O=C(NC1CC1)C1CCCN(c2ncc(-c3ccccc3)cn2)C1 (stereo unspecified)	0.1	-3.9
CCCC1=NN(c2ccccc2)C(=O)/C1=C\c1cc(Br)c(O)c(OC)c1	-1.9	67.0*
COc1cccc(C2CC(c3ccc(Cl)cc3Cl)Nc3nc(N)nn32)c1 (stereo unspecified)	2.4	51.7*
COc1ccc(Cl)cc1NC(=O)c1c(NCc2cccnc2)sc2c1CCCC2	-18.0	79.0*
CN(c1ccc(Br)cc1)S(=O)(=O)c1ccc2nc(-c3ccccc3)[nH]c2c1	-3.7	12.0
SMILES	Pf apPOL inh	mHTT-CaM PPI inh
COc1ccc(CN2COc3cc(C)c(Cl)c(C)c3C2)cc1	-1.8	2.0
COc1cccc(NC(=O)C2CC(=O)N(CCc3c[nH]c4ccc(Cl)cc34)C2)c1 (stereo unspecified)	-2.1	18.8
O=C1/C(=C/c2ccc(N3CCOCC3)cc2)Cc2ccccc21	6.7	-19.0
COc1ccc(NC(NC(=O)c2cccs2)C(=O)c2ccccc2)cc1 (stereo unspecified)	-0.7	40.0
Cc1ccc(NC(=O)CN2CCC3(CC2)N=C(c2ccccc2)C(=O)N3)cc1F	-3.3	54.5*
CCn1nccc1C(=O)N1CCC(n2c(-c3ccc(F)cc3)nc3cccnc32)C1 (stereo unspecified)	-6.7	-2.1
O=[N+]([O-])c1ccc(Sc2cccs2)c([N+](=O)[O-])c1	.	64.4*
O=C(NC(Nc1ccc([N+](=O)[O-])cc1)C(Cl)(Cl)Cl)c1ccc([N+](=O)[O-])cc1 (stereo unspecified)	-1.2	79.0*
CN1CCN(C(=O)CN2C(=O)/C(=C/c3ccc(C(F)(F)F)cc3)Sc3ccccc32)CC1	1.8	51.0*
CN(Cc1ccccc1)Cc1cncc(-c2cc3ccccc3s2)c1	-1.6	79.6*
CCOc1ccc(N(CC(=O)NCc2ccccn2)S(C)(=O)=O)cc1	-0.9	-4.3
O=C(CN1CCN(C(=O)Nc2ccc(Cl)cc2)CC1=O)NCc1ccc2c(c1)OCO2	-0.6	1.9
Oc1cccc(C2c3cccn3CCCN2Cc2cc(Cl)ccc2O)c1 (stereo unspecified)	-1.6	100.3*
COc1ccc(-c2cc(-c3ccccc3)nc(=O)[nH]2)cc1	-6.2	3.0
Cc1ccccc1/C=C1\C(=O)Nc2ccc(Br)cc21	-4.5	97.0*
CCOc1ccc(C(=O)Nc2ccc(NC(=O)c3ccccc3)c(C)c2)cc1	-1.7	-3.2
O=C(CN1CCCC1)N1N=C(c2cccc(F)c2)CC1c1ccc2c(c1)OCO2 (stereo unspecified)	-4.3	97.6*
O=C(CSc1ccc(F)cc1)Nc1nnc(Cc2cccs2)o1	-12.0	32.7
COc1nn(C)cc1C(=O)Nc1nnc(COc2ccccc2)o1	-6.6	65.7*
O=C(Nc1nccs1)C(c1ccccc1)n1cccc1 (stereo unspecified)	5.3	34.9
COC(=O)c1ccc(C(=O)Nc2cccc3c(OC)cccc23)cc1	2.4	12.7
COc1ccc(C2=NN(CN3C(=O)C(=O)c4ccccc43)C(c3ccccc3)C2)cc1 (stereo unspecified)	-1.0	2.0
Cc1nn(-c2ccc(Cl)cc2)c2nc(N3CCCC(C(=O)NC4CC4)C3)sc12 (stereo unspecified)	-4.2	1.2
Cc1cccc(-n2nc3c(c2NC(=O)c2ccco2)CSC3)c1C	-6.6	60.0*
CCCC(C)C(=O)N1CCCN(c2nc3c(s2)c(C)nn3-c2cccc(C)c2)CC1 (stereo unspecified)	3.6	7.0
SMILES	Pf apPOL inh	mHTT-CaM PPI inh
Cc1ccc(NC(=O)Cn2ccc3c(=O)[nH]ccc32)cc1C	30.6	16.2
O=c1cc(-c2ccccc2[N+](=O)[O-])oc2ccccc12	-9.6	4.6
CCOc1ccc(C2=C(CN(C)C)C(c3ccc(F)cc3)c3ccccc3O2)cc1 (stereo unspecified)	-3.3	91.0*
O=C(C[C@H]1C(=O)N(c2ccccc2)C[C@@H]1Cc1ccccc1)Nc1ccc(Br)cc1	1.5	2.4
CCOc1ccc(-n2cnc3ccccc3c2=O)cc1	-7.3	-3.5
COC(=O)c1cc(C=CC(=O)N(C(=O)NC2CCCCC2)C2CCCCC2)cn1C	-1.4	.
CCCn1ncc(N2CCC(C(=O)Nc3ccccc3CC)CC2)cc1=O	0.1	2.1
CC1(C)CC(=O)C2=C(C1)N(c1cccc(C(F)(F)F)c1)C(N)=C(C#N)C2c1cccs1 (stereo unspecified)	-5.3	67.0*
CCNC(=O)N(C)CC(=O)N1N=C(c2ccccc2Cl)CC1c1ccccc1F (stereo unspecified)	2.7	37.0
CCOc1cccc(N2C(=O)NC(=O)/C(=C\c3ccc(Oc4ccc([N+](=O)[O-])cn4)cc3)C2=O)c1	-6.9	50.0*
COc1cc(/C=C/C(=O)Nc2ccc3nc(N4CCN(C)CC4)cc(C)c3c2)cc(OC)c1OC	-3.9	21.0
c1ccc(-c2noc(-c3ccco3)n2)nc1	-12.2	3.7
C=CC(=O)Nc1ccc(-c2nc3ccc(NC(=O)C=C)cc3[nH]2)cc1	5.6	1.0
Cc1ccccc1CNC(=O)C1CCN(c2cncnc2N2CCCC2)CC1	4.0	25.2
C[C@@H]1CC=C[C@H]2[C@H]1C(=O)N(Cc1ccccc1)[C@H]2c1ccc(-c2ccc(F)cc2)cc1F	-2.0	-3.7
COCCn1cc2c3c(cccc31)CN(C(=O)CCCc1ccccc1)CC2	-3.6	90.7*
COc1ccccc1C=CC=C1Oc2cc(OC(=O)C3CC3)ccc2C1=O	-6.5	7.5
CC(C)(C)c1ccccc1OCC(O)CN1CCN(c2ccccc2)CC1 (stereo unspecified)	-0.9	99.5*
O=C1CCN(CCc2ccccc2)CCN1[C@H](CSc1ccccc1)c1ccccc1	-0.1	100.2*
Cc1cc2c(cc1C)N[C@]1(C[C@H]3CCC(=O)N4CC[C@@H](C1)[C@@H]34)C(=Nc1ccccc1C)N2	-4.7	48.5
COc1ccc2nc(NC(=O)C3CC(=O)N(CCc4c[nH]c5ccc(C)cc45)C3)sc2c1 (stereo unspecified)	-0.6	85.0*
CN(C)CCCNC(=O)c1ccc(/C=N/O)[n+](C)c1	0.9	i
